This is an account of results in PubChem BioAssay.

Experiment [1] in a line: optical density shifts of acrAB sulA E. coli – strain DRC41, OD650, 48 h, E. coli filamentation inducer project, primary screen (AID 1152).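 Also: E. coli MC1000 strain DRC41 lacking acrAB efflux pump and sulA.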 The following applies: higher = more signal, called active from +8 up or from −8 down.
A short description of experiment [2]: probe aLefty1 binding on compound microarray – biochemical, small-molecule microarray, 635/667 nm fluorescence, primary screen (AID 1153).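 Also: score merges spot fluorescence with signal-to-noise ratio from the scanned slide images.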 The following applies: higher = more signal.
Experiment [3] is described as follows: plasmodial surface anion channel blockers, osmotic lysis – cell-based, P. falciparum Indochina, OD700, 1 h, primary screen (AID 1154). The settings on record: P. falciparum Indochina infected RBC osmotic lysis, higher = more signal, called active from +8 up or from −8 down.
A short description of experiment [4]: plasmodial surface anion channel blockers, osmotic lysis – cell-based, P. falciparum Indochina, OD700, 2 h, primary screen (AID 1155).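 Also: lysis reports solute entry through the parasite surface anion channel PSAC.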 The settings on record: P. falciparum Indochina infected erythrocytes, higher = more signal, called active from +8 up or from −8 down.
Experiment [5] in a line: changes in parasitized red cell lysis, either direction – P. falciparum Indochina, OD700, 3 h, PSAC antagonist project, primary screen (AID 1156). The following applies: P. falciparum-infected erythrocytes, osmotic lysis, higher = more signal, called active from +8 up or from −8 down.
Experiment [6] in a line: plasmodial surface anion channel blockers, osmotic lysis – cell-based, P. falciparum Indochina, OD700, 18 h, primary screen (AID 1157). The settings on record: P. falciparum Indochina infected erythrocytes, osmotic lysis OD700, 18 h; higher = more signal, called active from +8 up or from −8 down.
Experiment [7] can be described thus: S6 kinase pathway phospho-S6 level changes – cell-based, A549, cytoblot, luminescence, serum-stimulated, primary screen (AID 1158).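 Also: serum-stimulated A549 lung adenocarcinoma cells; signal is phosphorylated S6 detected by cytoblot immunostaining with HRP secondary.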 The following applies: 5 h, higher = more signal.
Experiment [8] deals with NADPH oxidase 2 (Homo sapiens) (UniProt P04839). Put plainly: compounds shifting NOX2 Amplex Red fluorescence – cell-based, HEK293-NOX2, PMA-stimulated, NOX inhibitor project, primary screen (AID 1159). Also: test concentration not given here. The following applies: 45 min, higher = more signal, called active from +8 up or from −8 down.
Chain of NADPH oxidase 2 (Homo sapiens) (P04839 whole entry, looked up): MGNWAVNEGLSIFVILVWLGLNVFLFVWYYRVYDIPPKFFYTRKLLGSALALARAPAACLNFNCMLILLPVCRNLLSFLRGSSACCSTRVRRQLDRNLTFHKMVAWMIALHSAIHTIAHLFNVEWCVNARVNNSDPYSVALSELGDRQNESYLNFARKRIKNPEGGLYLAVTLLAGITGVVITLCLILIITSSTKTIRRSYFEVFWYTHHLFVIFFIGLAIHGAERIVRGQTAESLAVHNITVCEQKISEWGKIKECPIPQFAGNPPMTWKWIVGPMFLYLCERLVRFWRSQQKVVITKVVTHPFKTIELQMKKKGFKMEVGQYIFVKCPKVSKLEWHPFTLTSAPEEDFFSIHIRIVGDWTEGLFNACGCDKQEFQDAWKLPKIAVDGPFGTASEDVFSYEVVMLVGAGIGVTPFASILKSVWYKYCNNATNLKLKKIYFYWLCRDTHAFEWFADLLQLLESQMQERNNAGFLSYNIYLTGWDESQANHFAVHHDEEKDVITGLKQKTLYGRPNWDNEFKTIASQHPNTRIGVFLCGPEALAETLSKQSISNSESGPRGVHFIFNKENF
Experiment [9] addresses NADPH oxidase 4 (Homo sapiens) (UniProt Q9NPH5). Put plainly: compounds shifting NOX4 Amplex Red fluorescence – cell-based, HEK293-NOX4, tetracycline-induced, NOX inhibitor project, primary screen (AID 1160). The settings on record: HEK293-NOX4, Amplex Red H2O2 fluorescence, 45 min; higher = more signal, called active from +8 up or from −8 down.
In experiment [10] the target is NADPH oxidase 5 (Homo sapiens) (UniProt Q96PH1). Put plainly: compounds shifting NOX5 Amplex Red fluorescence – cell-based, HEK293-NOX5, NOX inhibitor project, primary screen (AID 1161). The following applies: HEK293-NOX5, ionomycin, 45 min, higher = more signal.
Chain of NADPH oxidase 5 (Homo sapiens) (Q96PH1 whole entry, looked up): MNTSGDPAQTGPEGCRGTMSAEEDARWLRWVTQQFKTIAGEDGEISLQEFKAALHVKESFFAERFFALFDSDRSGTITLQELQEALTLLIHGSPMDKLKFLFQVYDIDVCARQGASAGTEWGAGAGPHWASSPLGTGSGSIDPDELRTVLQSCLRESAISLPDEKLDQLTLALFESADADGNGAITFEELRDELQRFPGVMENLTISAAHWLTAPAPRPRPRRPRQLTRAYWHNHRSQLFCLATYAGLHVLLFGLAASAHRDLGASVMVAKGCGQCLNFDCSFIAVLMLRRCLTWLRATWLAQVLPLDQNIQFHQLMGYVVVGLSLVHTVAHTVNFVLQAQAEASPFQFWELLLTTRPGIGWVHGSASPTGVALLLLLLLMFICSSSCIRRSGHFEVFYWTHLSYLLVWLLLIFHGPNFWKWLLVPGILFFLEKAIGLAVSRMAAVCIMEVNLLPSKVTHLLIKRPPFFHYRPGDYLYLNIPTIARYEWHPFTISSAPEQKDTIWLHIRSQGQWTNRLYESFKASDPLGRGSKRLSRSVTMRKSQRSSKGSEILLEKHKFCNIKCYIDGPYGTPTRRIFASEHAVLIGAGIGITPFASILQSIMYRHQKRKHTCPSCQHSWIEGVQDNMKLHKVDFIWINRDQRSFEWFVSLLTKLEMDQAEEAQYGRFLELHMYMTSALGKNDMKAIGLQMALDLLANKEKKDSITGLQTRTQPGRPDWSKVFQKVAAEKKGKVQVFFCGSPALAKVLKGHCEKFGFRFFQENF
Experiment [11] in a line: compound effects on lung adenocarcinoma cell viability – A549, calcein-AM fluorescence, 48 h, basal, profiling panel (AID 1162). Also: test concentration not given here. The following applies: higher = more signal.
Experiment [12] is described as follows: compound effects on differentiated 3T3-L1 adipocyte viability – cell-based, 3T3-L1 adipocytes, calcein-AM fluorescence, 48 h, basal, profiling panel (AID 1163). Also: test concentration not given here. The settings on record: 3T3-L1 adipocytes viability, higher = more signal.
A short description of experiment [13]: compound effects on hepatocellular carcinoma cell viability – HepG2, calcein-AM fluorescence, 48 h, basal, profiling panel (AID 1164). Also: test concentration not given here. The settings on record: higher = more signal.
Experiment [14] in a line: compound effects on multiple myeloma cell viability – MM1S, calcein-AM fluorescence, 48 h, basal, profiling panel (AID 1165).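 Also: viability of MM1S multiple myeloma cells under basal unstimulated conditions; test concentration not given here.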 The following applies: higher = more signal.
Experiment [15] can be described thus: calcein-AM signal in unstimulated myeloma cells – cell-based, calcein-AM fluorescence, 48 h, PK04 Diversity Set, profiling panel (AID 1166).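 Also: cells grown under basal conditions without added stimulus; test concentration not given here.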 The following applies: RPMI8226 myeloma viability, higher = more signal.
Experiment [16] in a line: JC-1 mitochondrial signal, unstimulated HepG2 cells – cell-based, JC-1 fluorescence, 24 h, 100 nL compound, profiling panel (AID 1167). Also: test concentration not given here. The settings on record: HepG2 mitochondrial potential, higher = more signal.
Experiment [17] can be described thus: JC-1 mitochondrial signal, unstimulated adipocytes – cell-based, JC-1 fluorescence, 3T3-L1 adipocytes, 24 h, 100 nL compound, profiling panel (AID 1168). Also: test concentration not given here. The following applies: JC-1 mitochondrial fluorescence, higher = more signal, called active from +8 up or from −8 down.
A short description of experiment [18]: JC-1 mitochondrial signal, unstimulated myeloma cells – cell-based, JC-1 fluorescence, RPMI8226, 24 h, 100 nL compound, profiling panel (AID 1169). Also: test concentration not given here. The settings on record: JC-1 mitochondrial potential fluorescence, higher = more signal.
The nature of experiment [19]: JC-1 mitochondrial signal, unstimulated MM1S myeloma – cell-based, JC-1 fluorescence, 24 h, 100 nL compound, profiling panel (AID 1170). Also: test concentration not given here. The settings on record: MM1S mitochondrial potential, higher = more signal.
The nature of experiment [20]: resazurin metabolic signal in A549 cells – cell-based, resazurin fluorescence, 24 h, PK04 Diversity Set, profiling panel (AID 1171). Also: test concentration not given here. The following applies: A549 viability, higher = more signal, called active from +8 up or from −8 down.

Molecules are shown by their SMILES. Activity calls are given as the source filed them.

Chain of NADPH oxidase 4 (Homo sapiens) (Q9NPH5 whole entry, looked up): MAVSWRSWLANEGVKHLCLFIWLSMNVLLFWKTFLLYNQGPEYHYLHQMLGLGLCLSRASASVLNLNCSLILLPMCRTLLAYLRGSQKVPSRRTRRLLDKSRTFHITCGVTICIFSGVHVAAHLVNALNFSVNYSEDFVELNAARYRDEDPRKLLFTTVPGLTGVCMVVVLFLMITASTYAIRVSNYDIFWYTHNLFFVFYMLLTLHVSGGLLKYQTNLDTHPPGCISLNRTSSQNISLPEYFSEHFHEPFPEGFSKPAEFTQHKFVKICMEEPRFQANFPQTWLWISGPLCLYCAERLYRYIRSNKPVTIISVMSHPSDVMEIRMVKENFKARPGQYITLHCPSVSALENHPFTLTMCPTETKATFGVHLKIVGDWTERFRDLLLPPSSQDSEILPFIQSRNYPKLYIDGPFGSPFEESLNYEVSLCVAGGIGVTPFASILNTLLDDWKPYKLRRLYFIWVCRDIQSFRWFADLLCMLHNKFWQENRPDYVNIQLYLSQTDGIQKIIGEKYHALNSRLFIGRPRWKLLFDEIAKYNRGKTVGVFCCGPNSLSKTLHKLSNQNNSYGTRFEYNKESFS

For `[N-]=[N+]=NCc1ccccc1C[C@]1(C(=O)N2CCCCC2)N=C(c2ccc(OCCCO)cc2)O[C@H]1c1ccccc1CN=[N+]=[N-]`, the z-score in experiment [1] was -0.481 (inactive); in [3] it was 16.1 (active); in experiment [4] it was 3.02 (inactive); in experiment [5], 2.16 (inactive); in experiment [6], 1.16 (inactive); in experiment [7], -0.574. The z-score in experiment [8] is 0.545 (inactive); in experiment [9], -0.692 (inactive); in [10], -0.824; in experiment [11], 0.0482; in experiment [12], 0.628; in [13], -0.503. In addition, the z-score in [14] was -2.92; in [15] it was -4.22; in [16], 0.675; in [17], -0.539 (inactive); in experiment [18], -1.19; in [19], -1.69. In addition, in experiment [20], the z-score was -0.179 (inactive). The same compound displayed a composite z-score in [2] of 0.42.

On to `CCOC(=O)[C@H]1C/C=C/C[C@H](C(=O)OCC)C(=O)O[C@H]2[C@@H](OC)O[C@H](CO)[C@@H](OC(=O)Nc3ccc(Br)cc3)[C@@H]2OC1=O`, for which the z-score in experiment [1] was 2.32 (inactive); in [3], 5.41 (inactive); in experiment [4], 1.8 (inactive); in [5] it was -3.28 (inactive); in experiment [6] it was 0.412 (inactive); in experiment [7] it was 1.5. The z-score in experiment [8] is -0.611 (inactive); in experiment [9] it was -0.759 (inactive); in [10], 1.63; in experiment [11], -4.47; in experiment [12], -0.34; in experiment [13], -5.12. Besides, the z-score in experiment [14] is -3.28; in [15], -4.16; in [16] it was -3.44; in experiment [17] it was 2.89 (inactive); in experiment [18], -0.948; in experiment [19] it was -1.83. Besides, in [20], the z-score was -7.29 (inactive). The composite z-score in experiment [2] turned out to be 0.0606.

`C[C@@H]1NC(=O)CC=C[C@@H](C)[C@@H]2C=C[C@H](O)[C@@H](COC(=O)[C@H](C)NC(=O)CC=C[C@@H](C)[C@@H]3C=C[C@H](O)[C@@H](COC1=O)O3)O2`: the z-score in experiment [1] is 0.327 (inactive); in [3], 1.33 (inactive); in experiment [4], -0.302 (inactive); in [5], 0.232 (inactive); in experiment [6] it was -1.39 (inactive); in experiment [7] it was 1.64. Further, the z-score in [8] was 1.28 (inactive); in experiment [9], -0.991 (inactive); in experiment [10], -0.0558; in experiment [11], 0.362; in experiment [12] it was 1.59; in [13] it was -0.195. The z-score was 0.188 in experiment [14]; -1.38 in experiment [15]; 1.1 in [16]; 0.863 (inactive) in [17]; 0.21 in experiment [18]; 0.665 in [19]. Further, the z-score in experiment [20] was -0.756 (inactive). Moreover, the composite z-score in experiment [2] is -0.147.

`O=C(CS)NCCCCCNC(=O)[C@H]1C[C@H]2C(=O)N3CCC[C@H]3C(=O)N2[C@H]1c1ccc(O)cc1`: the z-score in [1] was 1.65 (inactive); in experiment [3], 2.68 (inactive); in experiment [4], -0.856 (inactive); in experiment [5], -2.55 (inactive); in experiment [6], -1.63 (inactive); in experiment [7], 1.24. Besides, the z-score is 0.274 (inactive) in [8]; 0.00663 (inactive) in experiment [9]; 0.214 in [10]; 0.931 in [11]; -0.172 in experiment [12]; -0.0292 in [13]. Besides, the z-score was 0.965 in [14]; -0.0858 in [15]; 1.89 in [16]; 0.797 (inactive) in experiment [17]; 0.34 in experiment [18]; -0.235 in [19]. In addition, the z-score in [20] is 0.641 (inactive). The compound also returned a composite z-score in experiment [2] of 0.357.
